# Laboratory results published in PubChem BioAssay (NCATS).
# Results filed as inconclusive are left out. Activity calls are given as the source filed them. Unless noted, the call rests on the fitted dose curve; in most records, active means well fitted curve in either direction with a large enough effect (not every such curve was filed as active); inconclusive means small, poorly fitted or top-dose-only effect, or another doubt; inactive means flat fitted curve, though single readings scatter.
# How the values were obtained:
# [1] = biological target: Lysosomal acid glucosylceramidase (Homo sapiens) (UniProt P04062); test: Glucocerebrosidase-p2 (AID 348; in the data active means potency below about 10 µM; further: potency means the concentration at half of the fitted maximal effect); conditions: purified GBA, blue fluorogenic substrate, 40 min
# Outline: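 Normal human glucocerebrosidase (0.2 nM) with blue fluorogenic substrate (80 uM final) in citrate/phosphate pH 5.9 with 10mM sodium taurocholate, 0.01% tween-20; 40 min RT, NaOH/glycine stop; fluorescence Ex 365/Em 440; AC50 from a titration from 0.6 nM upwards.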
# [2] = AP1 Signaling Pathway (AID 357); conditions: ME-180 AP-1-bla reporter, EGF-induced, beta-lactamase ratio, 5 h; at 7.69 µM (top of the series) unless noted;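 further: ME-180 reporter cells stimulated with EGF at its EC50 level; on the % scale 0 is the no-effect control and ±100 the full control effect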
# Outline: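 A ratiometric CCF4 readout (405 nm excitation; 460 and 530 nm emission) quantified AP-1-driven beta-lactamase in ME-180 cells after 5 h with compound and EC50 EGF; AC50 values were derived for activators and inhibitors.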
# [3] = biological target: Cytochrome P450 1A2 (Homo sapiens) (UniProt P05177); test: p450-cyp1a2 (AID 410; calls by dose curve; further: potency means the concentration at half of the fitted maximal effect;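 on activity change, negative = inhibition: -100% = full effect of reference inhibitor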); conditions: recombinant CYP1A2, luciferin-ME demethylation, luminescence; series mostly up to 57 µM
# Outline: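 20nM CYP1A2, 100uM Luciferin-ME (=Km), 100mM KPO4; cpd 10 min RT; +NADPH regen, 60 min RT; stop/detect 20 min; luminescence. Normalized to furafylline 57 uM = full inhibition.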
# [4] = NFAT Signaling Pathway (AID 444); conditions: Jurkat NFAT-bla M1, carbachol, beta-lactamase ratio, 5 h; at 7.69 µM (top of the series) unless noted;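 further: carbachol stimulus at about its EC50 of 1 µM final; on the % scale 0 is the no-effect control and ±100 the full control effect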
# Outline: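 Jurkat cells carrying an NFAT-driven β-lactamase reporter and co-transfected muscarinic M1 receptor were treated with compound plus carbachol (1 uM final, an EC50 level) for 5 h at 37 °C. CCF4 loading followed for 1 h at RT; 460/530 nm ratio gave %activity.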
# [5] = Stat Signaling Pathway (AID 446); conditions: ME-180 (cervical carcinoma) SIE beta-lactamase reporter, IL-6 stimulated, 5 h; at 7.69 µM (top of the series) unless noted;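 further: ME-180 cervical cancer cells given 40 pM IL-6 alongside compound; SIE-controlled beta-lactamase reporter measured as 460/530 nm FRET emission ratio; on the % scale 0 is the no-effect control and ±100 the full control effect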
# Outline: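 Overnight-plated ME-180 cells bearing a STAT Inducible Element beta-lactamase reporter; 5 h co-exposure to compound and 40 pM IL-6; values normalized to 300 pM IL-6 and 125 nM JAK inhibitor controls.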
# [6] = biological target: Glucocorticoid receptor (Homo sapiens) (UniProt P04150); test: GR-EFC Redistribution (AID 451; calls by dose curve; further: potency means the concentration at half of the fitted maximal effect); conditions: CHO-K1 GR-EFC translocation, beta-gal luminescence, 2 h
# Outline: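 CHO-K1 cells stably expressing nuclear-localized β-gal enzyme acceptor and GR fused C-terminally to the enzyme donor fragment; ligand-driven nuclear translocation restores β-gal by complementation. Compounds titrated up to 46 uM final, 2 h at 37 °C; luminescence read.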
# [7] = biological target: Mitogen-activated protein kinase 10 (Mus musculus) (UniProt Q61831); test: JNK3 AlphaScreen Assay (AID 530); conditions: JNK3 lysate, c-Jun phosphorylation; series mostly up to 57.1 µM;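 further: kinase came from lysate of stimulated human HepG2 cells; signal reports phosphorylation of biotinylated GST-cJun 1-79 at Ser73 with 10 µM ATP; on the % scale 0 is the no-effect control and ±100 the full control effect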
# Outline: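 Biotinylated GST-cJun(1-79) served as substrate for JNK3 in HepG2 lysates stimulated with IL-1beta and TNF-alpha. ATP was 10 uM final, pH 7.6. Ser73 phosphorylation was quantified by AlphaScreen (680 nm excitation).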
# [8] = biological target: 3',5'-cyclic-AMP phosphodiesterase 4B (Homo sapiens) (UniProt Q07343); test: qHTS Assay for Inhibitors of PDE-IV (AID 607; active means well fitted activation curve with a large enough effect in the main read-out, with a control signal flat, not every such curve was filed as active; further: % of control where 0% means no effect); conditions: HEK293 ACTOne CNG channel cells, membrane potential fluorescence; series mostly up to 22.9 µM
# Outline: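 Live HEK293 cells with a modified cyclic nucleotide-gated (CNG) channel report intracellular cAMP via membrane-potential dye fluorescence (ex 535/em 590 nm). Endogenous PDE-IV was targeted. Compounds were tested at up to 22.9 uM final; RO 20-1724 100 uM served as control.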
# [9] = qHTS Assay for Lipid Storage Modulators (AID 1519; calls by dose curve); conditions: Drosophila S3 cells, BODIPY lipid droplet/cell ratio, laser cytometry, cells loaded with oleic acid; for activity change, negative = inhibition: at 57.5 µM (top of the series)
# Outline: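 Cells seeded at 5,000 per well were treated with compounds over a concentration series and loaded with oleic acid (400 uM, as added). Lipid droplet fluorescence (488 nm excitation, 500-530 nm channel) was read by laser-scanning cytometry and normalized to 20 uM Triacsin C.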
# [10] = Primary qHTS for small molecule stabilizers of the endoplasmic reticulum resident proteome: Secreted ER Calcium Modulated Protein (SERCaMP) assay (AID 1508630; active means well fitted inhibition curve with a large enough effect; further: on the % scale 0 is the no-effect control and ±100 the full control effect); conditions: SH-SY5Y GLuc-SERCaMP (Gaussia luciferase released on ER calcium loss) secretion, thapsigargin, luminescence; series mostly up to 38.4 µM
# Outline: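 The SH-SY5Y reporter protocol was run at 3 concentrations up to 38.3 uM (primary) or 11 concentrations (follow-up): 16 h compound, 100 nM thapsigargin for 4 h, then extracellular luciferase luminescence.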
# [11] = measured here: cell count channel max response
# [12] = measured here: lipid channel max response
# Sequence of 3',5'-cyclic-AMP phosphodiesterase 4B (Homo sapiens) (Q07343 whole entry, looked up): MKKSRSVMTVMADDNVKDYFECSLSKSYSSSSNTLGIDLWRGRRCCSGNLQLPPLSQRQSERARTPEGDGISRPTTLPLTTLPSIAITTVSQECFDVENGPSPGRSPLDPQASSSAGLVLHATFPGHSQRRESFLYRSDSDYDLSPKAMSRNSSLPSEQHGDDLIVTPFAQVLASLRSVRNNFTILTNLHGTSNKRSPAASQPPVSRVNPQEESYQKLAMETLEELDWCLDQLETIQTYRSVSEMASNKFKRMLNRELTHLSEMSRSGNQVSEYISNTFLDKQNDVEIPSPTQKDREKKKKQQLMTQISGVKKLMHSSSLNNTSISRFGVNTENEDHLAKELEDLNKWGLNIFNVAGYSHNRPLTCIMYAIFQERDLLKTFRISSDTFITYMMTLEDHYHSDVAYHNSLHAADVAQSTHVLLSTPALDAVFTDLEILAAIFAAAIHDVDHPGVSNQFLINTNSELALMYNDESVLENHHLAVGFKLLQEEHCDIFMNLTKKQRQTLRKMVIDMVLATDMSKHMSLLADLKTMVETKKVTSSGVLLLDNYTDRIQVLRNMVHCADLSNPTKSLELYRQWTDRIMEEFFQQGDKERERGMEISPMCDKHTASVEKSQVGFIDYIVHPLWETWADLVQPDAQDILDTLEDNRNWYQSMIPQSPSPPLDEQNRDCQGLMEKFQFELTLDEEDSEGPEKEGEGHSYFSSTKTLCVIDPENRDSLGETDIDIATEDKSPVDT
# Sequence of Glucocorticoid receptor (Homo sapiens) (P04150 whole entry, looked up, the tested form may be a part): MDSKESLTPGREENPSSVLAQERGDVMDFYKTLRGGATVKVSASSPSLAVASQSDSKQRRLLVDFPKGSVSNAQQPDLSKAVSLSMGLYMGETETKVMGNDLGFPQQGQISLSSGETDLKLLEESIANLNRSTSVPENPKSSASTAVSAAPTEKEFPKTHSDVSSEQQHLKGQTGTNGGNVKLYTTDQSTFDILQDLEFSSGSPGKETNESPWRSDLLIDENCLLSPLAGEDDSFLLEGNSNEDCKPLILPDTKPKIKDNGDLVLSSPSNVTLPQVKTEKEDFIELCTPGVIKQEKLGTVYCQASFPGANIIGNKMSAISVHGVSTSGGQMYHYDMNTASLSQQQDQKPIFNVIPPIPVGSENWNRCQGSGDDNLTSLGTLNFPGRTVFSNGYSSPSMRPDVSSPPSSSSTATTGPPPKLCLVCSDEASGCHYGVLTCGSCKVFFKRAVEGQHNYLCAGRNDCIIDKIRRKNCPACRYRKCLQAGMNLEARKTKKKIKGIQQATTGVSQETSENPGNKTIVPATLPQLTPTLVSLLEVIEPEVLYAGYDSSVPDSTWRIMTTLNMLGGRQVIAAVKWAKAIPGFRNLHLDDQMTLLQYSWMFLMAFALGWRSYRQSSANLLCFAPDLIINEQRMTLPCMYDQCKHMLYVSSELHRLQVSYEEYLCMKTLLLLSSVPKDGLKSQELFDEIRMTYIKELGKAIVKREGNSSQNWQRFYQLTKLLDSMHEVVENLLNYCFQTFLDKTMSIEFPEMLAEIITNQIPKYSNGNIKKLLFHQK
# Sequence of Lysosomal acid glucosylceramidase (Homo sapiens) (P04062 whole entry, looked up): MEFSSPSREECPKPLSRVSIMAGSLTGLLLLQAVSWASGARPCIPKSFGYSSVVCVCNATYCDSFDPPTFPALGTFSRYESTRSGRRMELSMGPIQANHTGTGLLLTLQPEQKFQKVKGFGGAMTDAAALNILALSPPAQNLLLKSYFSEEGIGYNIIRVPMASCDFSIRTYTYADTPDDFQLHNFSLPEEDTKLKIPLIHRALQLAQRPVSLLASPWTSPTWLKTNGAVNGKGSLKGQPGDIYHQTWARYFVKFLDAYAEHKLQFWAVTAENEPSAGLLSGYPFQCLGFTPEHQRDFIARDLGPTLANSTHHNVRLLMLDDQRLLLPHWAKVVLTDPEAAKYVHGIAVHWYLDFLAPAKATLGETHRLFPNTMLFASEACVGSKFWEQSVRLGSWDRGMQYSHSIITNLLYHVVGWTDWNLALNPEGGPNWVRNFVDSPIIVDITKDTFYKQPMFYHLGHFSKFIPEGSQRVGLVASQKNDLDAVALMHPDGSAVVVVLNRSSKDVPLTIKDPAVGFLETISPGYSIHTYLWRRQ
# Sequence of Cytochrome P450 1A2 (Homo sapiens) (P05177 whole entry, looked up): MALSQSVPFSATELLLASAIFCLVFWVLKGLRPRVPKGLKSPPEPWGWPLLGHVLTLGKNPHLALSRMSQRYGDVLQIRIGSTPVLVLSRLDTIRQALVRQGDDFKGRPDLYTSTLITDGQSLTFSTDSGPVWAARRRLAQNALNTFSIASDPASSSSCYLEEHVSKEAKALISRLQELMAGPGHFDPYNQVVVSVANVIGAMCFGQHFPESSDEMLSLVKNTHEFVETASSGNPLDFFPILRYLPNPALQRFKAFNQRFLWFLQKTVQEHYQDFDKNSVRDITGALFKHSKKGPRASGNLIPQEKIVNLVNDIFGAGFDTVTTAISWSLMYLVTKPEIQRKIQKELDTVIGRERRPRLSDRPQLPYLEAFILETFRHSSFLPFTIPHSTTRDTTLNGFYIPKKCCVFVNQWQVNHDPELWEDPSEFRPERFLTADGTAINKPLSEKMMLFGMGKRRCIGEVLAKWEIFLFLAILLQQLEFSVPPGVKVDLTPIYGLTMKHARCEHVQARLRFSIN
Structure (SMILES),Potency [1],"activity change, negative = inhibition [2]",Potency [3],"activity change, negative = inhibition [4]","activity, negative = inhibition [5]",Potency [6],outcome [7],Potency [8],"activity change, negative = inhibition [9]","max response [9, 11] [%]","max response [9, 12] [%]",Potency [10]
Cc1noc(C)c1C(=O)N1CCC[C@@]2(CCN(c3ncccn3)C2)C1,> 11.4 µM (inactive),2.18% (inactive),inactive,7.6% (inactive),-3.95% (inactive),> 46 µM (inactive),inactive,inactive,-1.94% (inactive),7.95,6.75,inactive
COc1ccc(NC(=O)N2CC3(CCN(C(=O)c4cccn4C)CC3)C2)cc1,> 11.4 µM (inactive),-10.5% (inactive),inactive,14.9% (inactive),-11.3% (inactive),> 46 µM (inactive),inactive,inactive,6.73% (inactive),8.75,21.6,inactive
COc1ccc(NC(=O)N2CC3(CCN(C(=O)c4c(C)noc4C)CC3)C2)cc1,> 11.4 µM (inactive),4.05% (inactive),inactive,15.1% (inactive),-8.69% (inactive),> 46 µM (inactive),inactive,inactive,4.67% (inactive),5.82,14.2,inactive
CS(=O)(=O)N1CCC2(CCCN(C(=O)Nc3ccccc3)C2)CC1,> 11.4 µM (inactive),-5.5% (inactive),15.8 µM (active),11% (inactive),3.16% (inactive),> 46 µM (inactive),inactive,inactive,1.48% (inactive),3.7,9.01,inactive
O=C(Nc1cccc(F)c1)N1CC2(CCN(C(=O)c3csnn3)CC2)C1,> 11.4 µM (inactive),-24.7% (inactive),inactive,16.8% (inactive),-8.23% (inactive),> 46 µM (inactive),inactive,inactive,5.27% (inactive),2.11,8.72,inactive
CC(C)NC(=O)N1CCC2(CC1)CCN(C(=O)c1ccco1)CC2,> 11.4 µM (inactive),-2.03% (inactive),inactive,12% (inactive),8.93% (inactive),> 46 µM (inactive),inactive,inactive,3.89% (inactive),8.07,11.7,inactive
COCC(=O)N1CCC2(CC1)CN(C(=O)Nc1ccc(OC)cc1)C2,> 11.4 µM (inactive),-2.15% (inactive),inactive,21.1% (inactive),2.17% (inactive),> 46 µM (inactive),inactive,inactive,3.11% (inactive),23,29.3,inactive
O=C(c1csnn1)N1CCC2(CC1)CN(Cc1cc(C(F)(F)F)cc(C(F)(F)F)c1)C2,> 11.4 µM (inactive),15.8% (inactive),inactive,-21.8% (inactive),3.59% (inactive),> 46 µM (inactive),inactive,inactive,-4.63% (inactive),8.43,5.85,inactive
O=C(Nc1cccc(F)c1)N1CCC2(CC1)CCN(C(=O)c1csnn1)CC2,> 11.4 µM (inactive),-8.39% (inactive),inactive,26.3% (inactive),-9.77% (inactive),> 46 µM (inactive),inactive,inactive,5.59% (inactive),12.6,21.6,inactive
COC(=O)N1CCC2(CCN(Cc3cc(C(F)(F)F)cc(C(F)(F)F)c3)CC2)CC1,> 11.4 µM (inactive),-23.4% (inactive),inactive,-22.9% (inactive),0.155% (inactive),> 46 µM (inactive),inactive,–,2.7% (inactive),-2.08,2.77,inactive
CS(=O)(=O)N1CCC[C@@]2(CCN(C(=O)Nc3ccccc3)C2)C1,> 11.4 µM (inactive),-1.88% (inactive),inactive,17.3% (inactive),-10.3% (inactive),> 46 µM (inactive),inactive,inactive,0.904% (inactive),16.4,17.6,inactive
Cc1noc(C)c1C(=O)N1CCC2(CCN(C(=O)NC(C)C)CC2)CC1,> 11.4 µM (inactive),-3.73% (inactive),5.01 µM (active),5.4% (inactive),3.31% (inactive),> 46 µM (inactive),inactive,inactive,4.44% (inactive),4.63,11.9,inactive
O=C(c1ccncc1)N1CCC2(CC1)CCN(c1ccccc1)CC2,> 11.4 µM (inactive),-1.33% (inactive),inactive,12.8% (inactive),-1.17% (inactive),> 46 µM (inactive),inactive,inactive,2.16% (inactive),0.126,6.62,inactive
O=C(c1ccco1)N1CCC2(CC1)CCN(c1ccccc1)CC2,> 11.4 µM (inactive),2.89% (inactive),inactive,-1.84% (inactive),-6.6% (inactive),> 46 µM (inactive),inactive,inactive,1.71% (inactive),23.3,29.9,inactive
